Assay outcomes (PubChem)
Hits are enriched below; roughly 5% of the tested compounds scored in any of these assays.
TbPYK inhibitor – inhibitors of Trypanosoma brucei pyruvate kinase; Q57TT1; TbPYK enzyme, Kinase-Glo Plus ATP luminescence, 45 min; Potency, µM (titrated, usually from 76.8 µM), for inactives: at the highest dose activity, negative = inhibition, usual class: inhibitors; hit rate 0.12% among 410,000; AID 624173; note: potency is the fitted concentration of half-maximal effect; nearly all actives have a fitted effect of over 50% in size
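Activity of T. brucei pyruvate kinase was followed by Kinase-Glo Plus luminescence after the enzyme reacted 45 min at room temperature with 130 uM ADP (final) and substrate. Test compounds were added before ADP at multiple concentrations.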
LmPK inh – inhibitors of Leishmania mexicana pyruvate kinase; Q27686; purified LmPK, Kinase-Glo ATP luminescence, 1 h; Potency, µM (doses to about 57.5 µM), inactives show top-dose activity change, negative = inhibition, usual class: inhibitors; hit rate 0.37% among 290,000; AID 1721; note: potency is the fitted concentration of half-maximal effect
Target sequence (Q27686 whole entry, looked up): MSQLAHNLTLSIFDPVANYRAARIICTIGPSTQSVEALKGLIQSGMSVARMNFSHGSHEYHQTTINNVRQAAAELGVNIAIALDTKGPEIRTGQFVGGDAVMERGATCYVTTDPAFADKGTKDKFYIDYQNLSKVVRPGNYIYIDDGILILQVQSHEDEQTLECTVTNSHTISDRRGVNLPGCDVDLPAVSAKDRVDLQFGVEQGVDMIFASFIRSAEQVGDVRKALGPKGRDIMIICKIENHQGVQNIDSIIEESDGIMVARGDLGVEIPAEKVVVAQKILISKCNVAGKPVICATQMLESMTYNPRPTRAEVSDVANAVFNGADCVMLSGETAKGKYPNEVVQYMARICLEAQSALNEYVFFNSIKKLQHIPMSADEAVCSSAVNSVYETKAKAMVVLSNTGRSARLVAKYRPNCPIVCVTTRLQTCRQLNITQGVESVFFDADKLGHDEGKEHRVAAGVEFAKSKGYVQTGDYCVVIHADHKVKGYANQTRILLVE
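Purified LmPK (0.1 nM) converted ADP (0.1 mM) to ATP with PEP (0.5 mM) in imidazole buffer pH 7.2 with KCl and MgCl2, 1 h at room temperature. ATP was read by Kinase-Glo luminescence; data normalized to uninhibited and no-enzyme controls.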
VACV mCherry inh – vaccinia inhibition (mCherry reporter). hit rate 0.63% among 310,000. Potency, µM (highest dose often 36.5 µM), inactives show at the top dose activity change, negative = inhibition, hits mostly inhibitors. Vaccinia virus mCherry reporter infection, fluorescence; calls by dose curve; tested in A549 cells; note: potency is the fitted concentration of half-maximal effect; nearly all actives have a fitted effect of over 35% in size
HCMV inh – inhibitors of human cytomegalovirus | HFF cells, HCMV-luciferase reporter, 72 h; stronger effect = lower value | activity change, negative = inhibition, % at 57.5 µM | hit rate 4.5% among 410,000; in the data active = activity change below about -60%; inconclusive = no clear call, values can overlap the other calls; inactive = above about -39%
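Two-dose cell screen: HFF monolayers treated with compounds and infected with luciferase-expressing HCMV at 1 PFU/cell, 72 h at 37C, then lysed for luciferase measurement.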
Vaccinia Venus – inhibitors of vaccinia virus (Venus reporter) | Vaccinia virus Venus reporter expression, fluorescence | Potency, µM (titrated, usually from 36.5 µM), for the others: top-dose activity change, negative = inhibition, usual class: inhibitors | hit rate 0.46% among 330,000 | AID 720580; calls by dose curve; tested in A549 cells; note: potency is the fitted concentration of half-maximal effect; nearly all actives have a fitted effect of over 30% in size
The depositor's hits bear a star; i = inactive; ? = inconclusive; nt = not tested or not shown; ! = not confirmed by another sample; [ ] = dose if it differs, or a comment. Unless noted, calls come from the whole dose curve; as a rule, active = well fitted curve in the direction sought with a large enough effect; inconclusive = small, poorly fitted or top-dose-only effect, or another doubt; inactive = no such curve, though single readings can be large; an effect the other way counts as inactive or inconclusive. % is set by controls: 0 for no effect and ±100 for the full control effect.

SMILES	TbPYK inhibitor	LmPK inh	VACV mCherry inh	HCMV inh	Vaccinia Venus
NC(=O)C1CCN(C(=O)c2ccccc2CCc2ccccc2)CC1	-7%	6%	i	-11	-14%
O=C(CSc1ccccn1)Nc1nc2ccccc2s1	-7%	3%	i	-66*	-12%
COc1ccc(-c2noc(C(C)NC(=O)c3ccco3)n2)cc1OC (stereo unspecified)	0%	-1%	0%	-6	-6%
C(=N\Nc1nc2ccccc2[nH]1)/c1ccccn1	?	?	nt	-100*	nt
O=C1NCCN1c1ccccc1	-5%	nt	-14%	-79*	-1%
O=C(c1ccco1)N1CCN(c2ncnc3sc4c(c23)CCC4)CC1	-19%	-3%	?	-67*	-14%
Cc1ccc2nc(-c3ccccc3)cn2c1	25µM*	7.1µM*	i	-66*	0%
O=C(O)CCCN1C(=O)/C(=C/c2ccncc2)SC1=S	-1%	0%	-12%	-61*	2%
O=C(Nc1ccc(Cl)cn1)Nc1ccccc1F	-5%	-4%	nt	18	nt
CCCCNS(=O)(=O)c1ccc2nc(SCC(=O)Nc3cccc(F)c3)[nH]c2c1	1%	4%	-29%	-36	?
O=C(O)c1cccc2sc3cc(Cl)ccc3c(=O)c12	0%	nt	i	-6	-12%
CC1S/C(=C(\C#N)C(=O)NCc2ccco2)N(c2ccc(F)cc2)C1=O (stereo unspecified)	-13%	-1%	nt	-97*	7%
CCCn1ccc2c(OCC(=O)Nc3ccccc3OCC)cccc2c1=O	0%	nt	-11%	-14	-22%
Cc1cc(C)c2nc(NC(=O)c3ccc(S(=O)(=O)N4CCC(C)CC4)cc3)sc2c1	-9%	nt	-3%	-3	-6%
S=c1[nH]nc(-c2ccc3ccccc3n2)n1-c1ccccc1	?	28µM*	i	32	-25%
Oc1ccc(C=NNc2nc3ccccc3s2)c(O)c1	-6%	nt	5µM*	-63*	?
CCCCNS(=O)(=O)c1ccc2nc(SCC(=O)c3ccccc3OC)[nH]c2c1	-5%	9%	-21%	-79*	-15%
Cc1ncoc1C(=O)N1CCOc2ccc(CN3CCC(Oc4cccnc4)CC3)cc2C1	nt	nt	-2%	nt	7%
COc1ccc(N2C(=O)NC(=O)/C(=C\c3ccc([N+](=O)[O-])s3)C2=O)cc1	?	-7%	355%	-1	i
CCOC(=O)C(=O)NCC1CCCN1S(=O)(=O)c1cccs1 (stereo unspecified)	-9%	nt	i	-3	-4%
C(=N\NCc1ccccc1)/c1ccc2ncccc2c1	-4%	-12%	nt	94	nt
C=C1C(=O)O[C@H]2C1CC[C@@](C)(O)C13C=CC(C)(C21)C1(C3)C(=O)O[C@@H]2C3C(C)=CCC3[C@](C)(O)C[C@H](OC(C)=O)C21 (stereo partly specified)	-2%	0%	-19%	-90*	-19%
CCCCCCCn1c(NC(=O)CC)nc2ccccc21	-10%	0%	-13%	-84*	-14%
c1ccc(-c2nnc(NC3=NCCC3)o2)cc1	-11%	20µM*	-10%	23	-8%
CC(=O)c1ccc(NC(=O)/C(C#N)=C/c2ccncc2)cc1	-4%	5%	nt	12	nt
SMILES	TbPYK inhibitor	LmPK inh	VACV mCherry inh	HCMV inh	Vaccinia Venus
CCC(CC)C(=O)Nc1ccc(Sc2ccc([N+](=O)[O-])cc2)cc1	-4%	5%	nt	-96*	nt
CN1CCN(CCCN2c3ccccc3Sc3ccc(C(F)(F)F)cc32)CC1	-9%	1%	?	-79*!	?
Nc1ncnc(NCc2ccccc2)c1[N+](=O)[O-]	-3%	-4%	-7%	-70*	-26%
Cc1cccc(C(=O)Nc2ccc3ccccc3c2)c1	0%	-3%	nt	-102*	nt
COc1cc(C2c3c(-c4ccc(C)cc4)n[nH]c3C(=O)N2c2ccc(F)cc2)ccc1O (stereo unspecified)	9%	nt	-22%	?	-17%
COc1cccc(-n2c(O)c(C=NCc3ccc4c(c3)OCO4)c(=O)[nH]c2=O)c1	-19%	1%	nt	-105*	nt
C=C1C(=O)O[C@@H]2[C@@H]1CC/C(C)=C\CC[C@@]1(C)O[C@H]21	-3%	nt	nt	nt	nt
CCOC(=O)c1c(NC(=O)C(c2ccccc2)c2ccccc2)sc2c1C1CCN2CC1	-5%	0%	nt	-65*	nt
CCCCNc1c(-c2ccc(-c3ccc(OC)cc3)c(OC)c2)nc2ccccn12	-7%	nt	32µM*	-40	?
Cc1ccc(C(=O)NNC(=O)c2ccoc2C)s1	-2%	nt	i	-98*	-10%
Cc1nc2nc(C)c(NS(=O)(=O)c3ccc(Cl)s3)c(=O)n2[nH]1	-9%	0%	8%	-15	-6%
CCCC[C@@H](CN[C@H](C)CNC)NCC1CCC(C(C)(C)C)CC1 (stereo partly specified)	-4%	-2%	?	-87*	?
Cc1ccc(-n2c(/C=C/c3ccc4c(c3)OCO4)nc3ccccc3c2=O)cc1	nt	2%	nt	-102*	nt
CCN(CC)c1ccccc1	1%	nt	i	-37	-1%
CCC(CC)C(=O)Nc1ccc([N+](=O)[O-])cn1	-2%	-7%	-29%	-84*	-11%
O=C(NCc1ccc(F)cc1)c1cc2ccccc2o1	0%	-5%	i	-28	0%
Cc1cccc(NC(=O)c2ccc(F)c(S(=O)(=O)NCc3ccc4c(c3)OCO4)c2)c1	-7%	nt	-13%	27	-17%
COc1ccc(OCC(=O)N2CCN(S(=O)(=O)c3ccc(Cl)s3)CC2)cc1	1%	nt	nt	19	nt
C[n+]1ccc(-c2ccccc2)c2ccccc21	-2%	nt	-7%	-87*	-18%
O=C1C(Cl)=CC(=Nc2ccc(O)cc2)C=C1Cl	?	nt	nt	-79*	nt
CCOc1ccccc1Nc1nnc(SCC(=O)Nc2cccc(S(=O)(=O)NC3=NCCCCC3)c2)s1	-12%	3%	-23%	9	-11%
O=C(Cn1nc(C(=O)O)c2ccccc2c1=O)Nc1nc(-c2ccccc2)cs1	-1%	3%	nt	1	nt
CC(C)c1ccc(C2C3=C(CC(C)(C)CC3=O)NC3=C2C(=O)c2ccccc23)cc1 (stereo unspecified)	-8%	-3%	?	-72*	?
O=C(COc1ccccc1F)Nc1ccc2nc(SCC(=O)N3CCCC3)sc2c1	-1%	nt	-23%	-63*	-22%
CC(c1ccc(F)cc1)n1c(-c2ccc3ccccc3n2)n[nH]c1=S (stereo unspecified)	-13%	11µM*	-21%	59	-12%
CSc1ccccc1OCc1cc(C(=O)N2CCN(c3ccccc3)CC2C)no1 (stereo unspecified)	-7%	-8%	-9%	70	-26%
Nc1ncnc2c1ncn2[C@@H]1O[C@H](COP(=O)(O)OP(=O)(O)OP(=O)(O)O)[C@@H](O)[C@H]1O	-20%	nt	-10%	nt	-9%
